Laboratory results as given in publication PMC7826789 (International Journal of Molecular Sciences, 2021).

How the values were obtained:
Conditions in all cases: Compound Concentration (nM):1000
[1] = test system: T1, SIK
T1 construct: gene SIK1

[2] = test system: SLK
[3] = test system: T2, SNARK
T2 construct: gene NUAK2

[4] = test system: SNRK
[5] = test system: SRC
[6] = test system: SRMS
[7] = test system: SRPK1
[8] = test system: SRPK2
[9] = test system: SRPK3
[10] = test system: STK16
[11] = test system: STK33
[12] = test system: STK35
[13] = test system: STK36
[14] = test system: STK39
[15] = test system: SYK
[16] = test system: SgK110
[17] = test system: T3, TAK1
T3 construct: gene MAP3K7

[18] = test system: TAOK1
[19] = test system: TAOK2
[20] = test system: TAOK3
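Also: KINOMEscan scanMAX binding as percent activity remaining versus control; lower means stronger binding.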

Compound	Percent Control [1] [%]	Percent Control [2] [%]	Percent Control [3] [%]	Percent Control [4] [%]	Percent Control [5] [%]	Percent Control [6] [%]	Percent Control [7] [%]	Percent Control [8] [%]	Percent Control [9] [%]	Percent Control [10] [%]	Percent Control [11] [%]	Percent Control [12] [%]	Percent Control [13] [%]	Percent Control [14] [%]	Percent Control [15] [%]	Percent Control [16] [%]	Percent Control [17] [%]	Percent Control [18] [%]	Percent Control [19] [%]	Percent Control [20] [%]
CC1=C(C(=O)Nc2ccc3[nH]ncc3c2)C(c2ccc(Cl)c(Cl)c2)CC(=O)N1 (centres unmarked) [GSK299115A]	97	98	25	100	80	88	99	100	90	85	82	84	100	81	99	100	82	68	77	81
COc1ccc(COc2ccc(Cc3cnc(N)nc3N)cc2OC)cc1 [GW632580X]	96	93	88	87	88	100	100	95	100	93	100	100	74	91	100	100	97	100	100	100
NS(=O)(=O)c1ccc(N/N=C2\C(=O)Nc3ccc(C(=O)NCCc4c[nH]cn4)cc32)cc1 [GW300660X]	100	100	6.9	100	100	90	86	100	76	34	67	100	100	100	100	100	18	75	93	86
Cl.O=C(O[C@H]1CN[C@H](C#Cc2cc3ncnc(Nc4ccc5c(cnn5Cc5ccccc5)c4)c3s2)C1)N1CCOCC1 [GSK200398A]	100	98	100	100	100	92	84	85	100	100	90	99	100	83	91	100	100	91	97	100
NS(=O)(=O)c1ccc(N/N=C2\C(=O)Nc3ccc(C(=O)NCc4ccncc4)cc32)cc1 [GW300657X]	95	100	8.9	100	100	93	89	6.6	72	23	87	93	97	74	73	100	29	84	99	100
COc1cc(C=NNc2ncnc3c2cnn3-c2ccccc2)ccc1O [GW513184X]	79	79	87	100	59	100	33	100	100	100	100	80	82	100	38	100	59	100	100	95
COc1cc2ncn(-c3cc(O[C@H](C)c4ccccc4Cl)c(C(N)=O)s3)c2cc1OC [GSK237701A]	100	0.4	4.3	91	79	92	100	100	100	60	100	90	98	94	78	100	78	54	79	71
Cl.c1ccc(Cc2nc3ccc(Nc4ncnc5ccccc45)cc3[nH]2)cc1 [GR269666A]	100	100	100	100	100	100	100	100	78	100	97	100	100	100	100	100	100	100	100	100
NS(=O)(=O)c1ccc(Nc2ncc(-c3ccccc3)o2)cc1 [GW572399X]	100	100	79	100	100	100	94	100	98	31	100	100	100	100	93	100	100	72	97	86
CN(C)CCNC(=O)Nc1ccc(N(C)c2ccnc(Nc3ccc(CS(C)(=O)=O)cc3)n2)cc1.Cl [GW830900A]	74	42	43	77	100	95	17	100	7.7	30	85	14	70	78	97	47	48	80	86	89
